Results filed as inconclusive are left out. Calls of active or inactive are those of the source. Unless noted, the call rests on the fitted dose curve; in most records, active means well fitted curve in the direction sought with a large enough effect; inconclusive means small, poorly fitted or top-dose-only effect, or another doubt; inactive means no such curve, though single readings can be large; an effect the other way counts as inactive or inconclusive.

Test [1] is described as follows: AP1 Signaling Pathway (AID 357; active means well fitted curve in either direction with a large enough effect, not every such curve was filed as active;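 further: ME-180 reporter cells stimulated with EGF at its EC50 level; on the % scale 0 is the no-effect control and ±100 the full control effect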). Particulars: ME-180 AP-1-bla reporter, EGF-induced, beta-lactamase ratio, 5 h; at 7.69 µM (top of the series) unless noted. The method in brief: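 Modulation of EGF-driven AP-1 transcription was assessed with a beta-lactamase reporter in ME-180 cells. Compound and EC50 EGF were co-incubated 5 hours at 37 °C before 2.5-hour CCF4 loading at room temperature and dual-emission reading.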

The target in test [2] is Cytochrome P450 1A2 (Homo sapiens) (UniProt P05177). In words: p450-cyp1a2 (AID 410; calls by dose curve;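 further: -100% = full effect of reference inhibitor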). The method, boiled down:
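Luminescent readout of luciferin formed from Luciferin-ME by human CYP1A2; data normalized against complete inhibition by 57 uM furafylline. Enzyme 20nM, substrate 100uM at Km, 100mM KPO4 buffer, 60 min reaction at room temperature.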

Test [3] can be described thus: NFAT Signaling Pathway (AID 444; active means well fitted curve in either direction with a large enough effect, not every such curve was filed as active;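 further: carbachol stimulus at about its EC50 of 1 µM final; on the % scale 0 is the no-effect control and ±100 the full control effect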). The note with it: Jurkat NFAT-bla M1, carbachol, beta-lactamase ratio, 5 h; at 7.69 µM (top of the series) unless noted. The method in brief:
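Jurkat cells with NFAT-driven β-lactamase reporter and co-expressed M1 receptor, stimulated with carbachol (final 1 uM, ~EC50), compound titration, 5 h at 37 °C. CCF4 loaded 1 h at RT; 460/530 nm ratio gave %activity and AC50.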

A short description of test [4]: Stat Signaling Pathway (AID 446; active means well fitted curve in either direction with a large enough effect, not every such curve was filed as active;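 further: ME-180 cervical cancer cells given 40 pM IL-6 alongside compound; SIE-controlled beta-lactamase reporter measured as 460/530 nm FRET emission ratio; on the % scale 0 is the no-effect control and ±100 the full control effect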). The note with it: ME-180 SIE beta-lactamase reporter, IL-6 stimulated, 5 h; at 7.69 µM (top of the series) unless noted. The method, boiled down:
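Reporter line: ME-180 cervical carcinoma, SIE-beta-lactamase. Treatment: compound with 40 pM IL-6, 5 hrs, 37 C, in low-serum OPTI-MEM with 10 mM HEPES pH 7.3. Detection: 460/530 nm fluorescence.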

In test [5] the target is Glucocorticoid receptor (Homo sapiens) (UniProt P04150). In words: GR-GFP Redistribution (AID 450;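 active means compounds whose dose series gives a full or clear partial fitted curve of increased nuclear translocation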; further: potency means the concentration at half of the fitted maximal effect). The note with it: U2OS GR-GFP nuclear translocation, laser cytometry, 2 h.
Glucocorticoid receptor (Homo sapiens), sequence (P04150 whole entry, looked up, the tested form may be a part): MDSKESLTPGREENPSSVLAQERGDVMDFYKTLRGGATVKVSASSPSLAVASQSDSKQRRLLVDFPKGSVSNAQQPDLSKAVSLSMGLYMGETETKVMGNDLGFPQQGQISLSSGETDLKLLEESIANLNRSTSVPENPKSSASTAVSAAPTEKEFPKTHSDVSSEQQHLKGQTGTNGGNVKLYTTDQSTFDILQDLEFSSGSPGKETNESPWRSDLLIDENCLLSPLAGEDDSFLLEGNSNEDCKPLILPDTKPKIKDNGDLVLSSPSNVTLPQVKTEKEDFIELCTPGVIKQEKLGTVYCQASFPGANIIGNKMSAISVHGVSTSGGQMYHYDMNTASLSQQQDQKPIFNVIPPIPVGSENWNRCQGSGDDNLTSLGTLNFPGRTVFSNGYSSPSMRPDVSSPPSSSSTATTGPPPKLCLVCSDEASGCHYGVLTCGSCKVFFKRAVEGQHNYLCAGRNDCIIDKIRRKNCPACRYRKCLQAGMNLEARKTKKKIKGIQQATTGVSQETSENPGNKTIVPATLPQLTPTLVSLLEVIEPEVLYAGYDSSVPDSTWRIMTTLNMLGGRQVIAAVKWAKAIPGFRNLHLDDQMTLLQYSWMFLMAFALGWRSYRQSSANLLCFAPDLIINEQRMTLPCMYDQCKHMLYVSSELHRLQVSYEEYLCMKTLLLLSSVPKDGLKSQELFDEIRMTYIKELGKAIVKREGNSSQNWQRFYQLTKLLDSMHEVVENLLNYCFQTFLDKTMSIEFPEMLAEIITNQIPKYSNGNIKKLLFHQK
Test [6] has the same target. In words: GR-EFC Redistribution (AID 451; calls by dose curve; further: potency means the concentration at half of the fitted maximal effect). Particulars: CHO-K1 GR-EFC translocation, beta-gal luminescence, 2 h. The method in brief: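 CHO-K1 cells expressing nuclear EA and GR-ED fragments of b-gal; compounds titrated up to 46 uM final, 2 h at 37 C. GR nuclear translocation read as complemented b-gal luminescence after 1 h RT detection.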
For test [7], the target named is Mitogen-activated protein kinase 10 (Mus musculus) (UniProt Q61831). The experiment in a line: JNK3 AlphaScreen Assay (AID 530; active means well fitted curve in either direction with a large enough effect, not every such curve was filed as active;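 further: kinase came from lysate of stimulated human HepG2 cells; signal reports phosphorylation of biotinylated GST-cJun 1-79 at Ser73 with 10 µM ATP; on the % scale 0 is the no-effect control and ±100 the full control effect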). The method, boiled down:
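Pre-activated (IL-1β/TNFα) JNK3 in HepG2 lysates phosphorylates biotin-GST-cJun(1-79), 10 uM ATP; anti-phospho-cJun(Ser73) AlphaScreen read at room temperature, pH 7.6 Tris buffer. Compounds pre-incubated 15 min as titrations.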

Test [8] concerns the target 3',5'-cyclic-AMP phosphodiesterase 4B (Homo sapiens) (UniProt Q07343). In words: qHTS Assay for Inhibitors of PDE-IV (AID 607; active means well fitted activation curve with a large enough effect in the main read-out, with a control signal flat, not every such curve was filed as active; further: % of control where 0% means no effect). The method, boiled down:
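Cell-based read-out of cAMP via a modified cyclic nucleotide-gated channel and membrane potential dye (535/590 nm) in HEK293 cells expressing PDE4 endogenously. Compounds tested up to 22.9 uM final; 100 uM RO 20-1724 reference.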

Test [9] can be described thus: qHTS Assay for Lipid Storage Modulators (AID 1519; calls by dose curve). Particulars: Drosophila S3 cells, BODIPY lipid droplet/cell ratio, laser cytometry, cells loaded with oleic acid; for activity change, negative = inhibition: at 25.7 µM (top of the series). The method, boiled down: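 Cells seeded at 5,000 per well were treated with compounds over a concentration series and loaded with oleic acid (400 uM, as added). Lipid droplet fluorescence (488 nm excitation, 500-530 nm channel) was read by laser-scanning cytometry and normalized to 20 uM Triacsin C.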

Test [10] concerns the target ATP-dependent 6-phosphofructokinase (Trypanosoma brucei brucei) (UniProt O15648). In words: qHTS Assay to Find Inhibitors of T. brucei phosphofructokinase: hit validation (AID 492961). The method in brief: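 Compounds titrated; %activity normalized to 0x and 1x enzyme controls, curve-fitted. Readout: ADP-Glo luminescence after 45 min room-temperature reaction of 1.25 nM PFK, 0.1 mM ATP, 0.5 mM F6P, pH 8.0.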
(Quantitative high-throughput screening tests each substance at several concentrations.)

Test [11] concerns the target Ubiquitin carboxyl-terminal hydrolase 1 (Homo sapiens) (UniProt O94782). In words: Inhibitors of USP1/UAF1: Pilot qHTS (AID 504865).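 Further: rhodamine fluorescence freed from ubiquitin-rhodamine substrate followed over time; top concentration of the series differs between compounds; on the % scale 0 is the no-effect control and ±100 the full control effect; nearly all actives have a fitted effect of over 35% in size.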 The method, boiled down: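 USP1/UAF1 complex (1nM) preincubated with compound 15 min at room temperature, then Ub-Rho substrate (150nM final) added. Fluorescence read kinetically at 480/540 nm, 6 reads every 60 seconds. Buffer: 50mM HEPES pH 7.8, 0.5mM EDTA, 0.1 mg/ml BSA, 1mM TCEP, 0.01% Tween-20.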

Test [12] concerns the target Luciferin 4-monooxygenase (Photinus pyralis) (UniProt P08659). The experiment in a line: Biochemical firefly luciferase enzyme assay for NPC (AID 624030).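 Further: purified P. pyralis luciferase at 10 nM with luciferin and ATP substrate; 0% = DMSO and -100% = full luciferase inhibition by PTC124 control; nearly all actives have a fitted effect of over 70% in size.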 The method in brief: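 Purified P. pyralis luciferase at 10 nM in 50 mM Tris Acetate (final), luminescence read within 5 minutes of enzyme addition to compounds. Activity normalised to PTC124 versus DMSO; concentration-response curves classed by r2, magnitude and activity.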

Test [13] in a line: qHTS profiling for inhibitors of Plasmodium falciparum proliferation (AID 504749).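 Further: 0% = DMSO vehicle and full inhibition = artemisinin control; nearly all actives have a fitted effect of over 60% in size.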 The note with it: P. falciparum in erythrocytes, SYBR Green DNA, 72 h, at 12.8 µM (top of the series). The method in brief: (§1)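 P. falciparum-infected erythrocytes (0.3% parasitemia, 2.5% hematocrit) incubated with compound 72 h at 37 C, 5% CO2. Parasite DNA detected by SYBR Green after lysis, overnight at room temperature; normalised to 0.29 uM artemisinin and DMSO.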

In the next test the test system is AS120. Described as above. Particulars: P. falciparum in erythrocytes, SYBR Green DNA, 72 h; series mostly up to 28.7 µM. The method in brief: as §1
The test system of a further test is CP238. The description is as above. Particulars: P. falciparum in erythrocytes, SYBR Green DNA, 72 h; series mostly up to 12.8 µM. The method, boiled down:
as §1

The next test has as its system CP265. The description is as above. The note with it: P. falciparum in erythrocytes, SYBR Green DNA, 72 h; series mostly up to 12.8 µM. The method, boiled down: as §1
The next test relates to FAB9. Described as above. Particulars: P. falciparum in erythrocytes, SYBR Green DNA, 72 h; series mostly up to 12.8 µM. The method in brief:
as §1

Where [14] appears, read: measured here: cell count channel max response.
Where [15] appears, read: measured here: lipid channel max response.

Ubiquitin carboxyl-terminal hydrolase 1 (Homo sapiens), sequence (O94782 whole entry, looked up): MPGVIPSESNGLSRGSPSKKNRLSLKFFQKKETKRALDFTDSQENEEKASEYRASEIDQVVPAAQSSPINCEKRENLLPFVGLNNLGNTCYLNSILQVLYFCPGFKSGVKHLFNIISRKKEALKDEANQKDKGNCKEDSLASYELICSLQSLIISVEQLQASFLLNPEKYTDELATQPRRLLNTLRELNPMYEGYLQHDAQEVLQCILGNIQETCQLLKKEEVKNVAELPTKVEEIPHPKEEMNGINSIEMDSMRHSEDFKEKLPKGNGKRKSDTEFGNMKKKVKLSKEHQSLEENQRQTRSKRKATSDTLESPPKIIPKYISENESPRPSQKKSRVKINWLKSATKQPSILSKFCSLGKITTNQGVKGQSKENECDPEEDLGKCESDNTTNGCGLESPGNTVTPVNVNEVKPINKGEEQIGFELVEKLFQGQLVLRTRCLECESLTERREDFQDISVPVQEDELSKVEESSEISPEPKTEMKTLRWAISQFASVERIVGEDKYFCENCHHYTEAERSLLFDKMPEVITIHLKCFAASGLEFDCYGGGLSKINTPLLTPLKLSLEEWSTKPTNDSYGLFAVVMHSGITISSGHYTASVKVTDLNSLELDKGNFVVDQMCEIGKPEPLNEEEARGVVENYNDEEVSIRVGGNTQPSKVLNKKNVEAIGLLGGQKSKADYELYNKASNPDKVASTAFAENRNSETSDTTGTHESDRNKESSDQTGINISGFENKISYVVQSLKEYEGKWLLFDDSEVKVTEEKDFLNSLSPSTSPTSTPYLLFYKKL
ATP-dependent 6-phosphofructokinase (Trypanosoma brucei brucei), sequence (O15648 whole entry, looked up): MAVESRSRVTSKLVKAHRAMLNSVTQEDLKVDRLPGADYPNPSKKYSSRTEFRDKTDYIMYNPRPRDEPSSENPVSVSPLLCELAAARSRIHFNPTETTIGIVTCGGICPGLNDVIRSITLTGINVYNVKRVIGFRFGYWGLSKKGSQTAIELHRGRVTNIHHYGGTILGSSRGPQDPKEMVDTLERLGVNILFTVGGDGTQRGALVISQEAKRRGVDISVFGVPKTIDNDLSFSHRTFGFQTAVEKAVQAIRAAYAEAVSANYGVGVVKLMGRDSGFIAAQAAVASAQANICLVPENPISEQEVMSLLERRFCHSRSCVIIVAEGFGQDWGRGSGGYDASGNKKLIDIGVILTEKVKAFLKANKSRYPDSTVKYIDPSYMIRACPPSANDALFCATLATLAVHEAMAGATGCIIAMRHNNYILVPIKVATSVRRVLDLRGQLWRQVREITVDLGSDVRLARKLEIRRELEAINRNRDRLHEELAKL
Cytochrome P450 1A2 (Homo sapiens), sequence (P05177 whole entry, looked up): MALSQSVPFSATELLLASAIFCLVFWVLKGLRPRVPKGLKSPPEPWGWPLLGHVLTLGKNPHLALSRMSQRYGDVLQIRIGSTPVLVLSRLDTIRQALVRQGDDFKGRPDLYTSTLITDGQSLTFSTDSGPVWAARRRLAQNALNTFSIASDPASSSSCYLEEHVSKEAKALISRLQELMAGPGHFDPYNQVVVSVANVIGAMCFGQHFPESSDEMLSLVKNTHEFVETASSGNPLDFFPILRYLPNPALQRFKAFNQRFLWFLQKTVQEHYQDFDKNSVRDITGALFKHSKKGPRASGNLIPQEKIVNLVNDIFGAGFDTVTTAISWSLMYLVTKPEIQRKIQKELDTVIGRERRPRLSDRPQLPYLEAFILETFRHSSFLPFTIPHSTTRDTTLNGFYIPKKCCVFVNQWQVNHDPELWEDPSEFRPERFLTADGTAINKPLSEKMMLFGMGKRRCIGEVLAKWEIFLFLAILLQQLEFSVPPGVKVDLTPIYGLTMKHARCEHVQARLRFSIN
3',5'-cyclic-AMP phosphodiesterase 4B (Homo sapiens), sequence (Q07343 whole entry, looked up): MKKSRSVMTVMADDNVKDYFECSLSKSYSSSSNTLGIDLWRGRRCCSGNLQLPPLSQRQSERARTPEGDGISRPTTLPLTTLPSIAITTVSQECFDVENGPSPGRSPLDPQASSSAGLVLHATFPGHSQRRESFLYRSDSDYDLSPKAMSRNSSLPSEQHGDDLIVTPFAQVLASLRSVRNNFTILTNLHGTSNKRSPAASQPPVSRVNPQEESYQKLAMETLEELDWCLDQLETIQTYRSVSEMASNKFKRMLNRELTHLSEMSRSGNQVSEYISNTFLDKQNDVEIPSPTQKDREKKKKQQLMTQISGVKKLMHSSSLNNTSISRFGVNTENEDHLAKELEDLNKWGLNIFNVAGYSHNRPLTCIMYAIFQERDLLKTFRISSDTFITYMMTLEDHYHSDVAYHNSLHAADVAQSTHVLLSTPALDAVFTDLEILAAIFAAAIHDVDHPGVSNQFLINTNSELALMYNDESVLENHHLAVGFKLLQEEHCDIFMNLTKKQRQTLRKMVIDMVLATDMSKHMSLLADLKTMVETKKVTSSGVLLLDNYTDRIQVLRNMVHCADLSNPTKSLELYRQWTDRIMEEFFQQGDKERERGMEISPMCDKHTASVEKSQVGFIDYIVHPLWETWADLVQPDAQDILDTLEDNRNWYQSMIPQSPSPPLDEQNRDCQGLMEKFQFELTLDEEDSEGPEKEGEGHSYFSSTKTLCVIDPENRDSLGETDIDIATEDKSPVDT
Luciferin 4-monooxygenase (Photinus pyralis), sequence (P08659 whole entry, looked up): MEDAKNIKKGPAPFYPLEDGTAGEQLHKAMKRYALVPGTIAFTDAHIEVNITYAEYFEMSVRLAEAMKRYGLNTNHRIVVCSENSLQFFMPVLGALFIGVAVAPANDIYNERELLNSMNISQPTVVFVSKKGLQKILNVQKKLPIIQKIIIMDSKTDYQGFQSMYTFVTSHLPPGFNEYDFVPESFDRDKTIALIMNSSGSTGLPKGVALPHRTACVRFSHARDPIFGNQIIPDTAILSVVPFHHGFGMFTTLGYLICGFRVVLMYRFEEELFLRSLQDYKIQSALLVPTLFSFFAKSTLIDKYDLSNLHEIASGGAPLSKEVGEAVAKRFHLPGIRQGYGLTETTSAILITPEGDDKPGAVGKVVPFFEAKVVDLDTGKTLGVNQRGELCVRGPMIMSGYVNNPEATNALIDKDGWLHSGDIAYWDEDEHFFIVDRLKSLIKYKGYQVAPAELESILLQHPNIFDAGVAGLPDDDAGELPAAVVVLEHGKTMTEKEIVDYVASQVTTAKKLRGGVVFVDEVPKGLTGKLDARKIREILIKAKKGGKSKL

With `C[C@@H](C(=O)O)c1ccc(C(=O)c2cccs2)cc1`, the activity change, negative = inhibition in test [1] is 4.04% [at 17.2 µM] (inactive); in test [3], -1.88% [at 17.2 µM] (inactive); in test [9], 0.809% (inactive). Besides, the Potency entry (in test [2]; in test [7]; in [8]; in test [11]; in the test on AS120; in the test on CP238) was “inactive” throughout. Further, the Potency entry in the test on CP265 and with FAB9 was “inactive” in each case. Besides, the activity, negative = inhibition in test [4] is 1.29% [at 17.2 µM] (inactive); in test [13] (parasite line A) it was 0.517% (inactive); in test [13] (parasite line B) it was 11.1% (inactive). The Potency in test [5] and in test [6] was > 20.6 µM (inactive) throughout. Further, the max response in [9] (setting [14]) is -2.83%; in test [9] (setting [15]), -2.07%. In addition, the compound was called inactive in [10] and in test [12].

As to `CC(C)(O/N=C(\C(=O)N[C@@H]1C(=O)N2C(C(=O)[O-])=C(C[n+]3ccccc3)CS[C@@H]12)c1csc(N)n1)C(=O)O`, the activity change, negative = inhibition in [1] was 8.59% [at 17.2 µM] (inactive); in test [3], 7.85% [at 17.2 µM] (inactive); in [9] it was 0.159% (inactive). Besides, the Potency result (in test [2]; in [7]; in test [8]; in [11]; in the test with AS120; in the test with CP238) was “inactive” each time. The Potency result in the test with CP265 and in the test with FAB9 was “inactive” throughout. Also, the values for the activity, negative = inhibition in [4], in test [13] (parasite line A) and in test [13] (parasite line B) were 7.45% [at 17.2 µM] (inactive), 2.04% (inactive) and -2.21% (inactive), respectively. Moreover, the Potency in test [5] and in test [6] was > 20.6 µM (inactive) each time. Further, the values for the max response in test [9] (setting [14]) and in [9] (setting [15]) were -1.74% and -1.95%, respectively. Moreover, the compound was called inactive in test [10] and in test [12].

The record behind these values is PubChem BioAssay (NCATS).
